Compound activity: PubChem BioAssay, National Center for Advancing Translational Sciences (NCATS)
Compounds with a hit are over-represented: about 2.7% of the library has one in this group of screens.
GLP1R cytotox – cytotoxic in the GLP-1 receptor inverse agonist counter-screen; HEK293 cAMP-luciferase reporter cells, luminescence, 24 h; Potency, µM (titrated, usually from 38.3 µM), inactives show at the top dose activity change, negative = inhibition, most hits filed as inhibitors; 410,000 tested, 0.13% active;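 further: loss of luciferase light is scored as toxicity; on the % scale 0 is the no-effect control and ±100 the full control effect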
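MLSMR compounds, 24 hr on cells at 37 deg C/5% CO2; luminescence after luciferase reagent (12 min RT). Inhibition counted as the undesired cytotoxic outcome.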
GLP1R inv ag – inverse agonists of human GLP-1 receptor. P43220. Potency, µM (doses to about 38.3 µM), without a hit: at the top dose activity change, negative = inhibition, hits mostly inhibitors. AID 624417. 410,000 tested, 1.6% active. HEK293 GLP-1R CRE-luciferase, luminescence, 24 h; GLP-1R form is constitutively active; further: on the % scale 0 is the no-effect control and ±100 the full control effect; nearly all actives have a fitted effect of over 55% in size
Target sequence (P43220 whole entry, looked up): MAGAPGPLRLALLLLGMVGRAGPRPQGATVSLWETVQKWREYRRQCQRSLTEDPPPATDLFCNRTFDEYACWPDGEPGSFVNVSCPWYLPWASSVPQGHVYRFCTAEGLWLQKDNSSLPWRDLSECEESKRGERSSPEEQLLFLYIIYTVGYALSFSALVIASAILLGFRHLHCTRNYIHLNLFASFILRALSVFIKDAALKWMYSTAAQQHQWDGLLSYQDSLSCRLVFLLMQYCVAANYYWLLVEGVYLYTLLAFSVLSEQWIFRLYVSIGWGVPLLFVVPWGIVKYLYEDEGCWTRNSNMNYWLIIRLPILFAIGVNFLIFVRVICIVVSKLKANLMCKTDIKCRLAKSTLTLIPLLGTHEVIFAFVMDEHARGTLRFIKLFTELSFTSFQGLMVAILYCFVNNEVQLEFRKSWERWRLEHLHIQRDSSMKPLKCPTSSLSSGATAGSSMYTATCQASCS
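Constitutively active GLP-1R drives a cAMP-responsive luciferase in stably transfected HEK293 cells; test compounds are added after overnight (12 h) attachment and left 24 hr, and signal loss in luminescence marks inhibition.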
Integrin act MD – integrin-mediated muscular dystrophy alleviation activation; alpha7betagal myoblasts, beta-gal FDG fluorescence, 48 h; 350,000 tested, 0.064% active; Potency, µM (titrated, usually from 38.3 µM), without a hit: at the highest dose activation, actives largely listed as activators; AID 624291;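 further: 100% = response of the positive control SU9516; nearly all actives have a fitted effect of over 60% in size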
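Alpha7betagal+/- myoblasts (passage 13) were plated 16-24 hr, then exposed to compounds (1:260 dilution of DMSO stock) for 48 hours at 37C. After MPER lysis, β-galactosidase reporter activity was read as FDG fluorescence (ex 480/em 540) after 30 minutes.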
GLP-1R agonist – activates the human GLP-1 receptor. P43220. HEK293 GLP-1R CRE-luciferase, luminescence, 4-6 h; cells express a hypersensitive GLP-1R form. Potency, µM (series often up to 45.6 µM), without a hit: top-dose activation, hits mostly activators. 380,000 tested, 0.007% active. AID 624172; further: % of control where 0% means no effect
BRCA1 expr act – activators of BRCA1 expression | MCF7-BRCA1-FFLuc reporter, luminescence, 48 h; response scale: scaled: vehicle 0%, 10 µM genistein 100% | Potency, µM (top dose mostly 46.1 µM), without a hit: top-dose activation, most hits filed as activators | 380,000 tested, 1.1% active; further: nearly all actives have a fitted effect of over 80% in size
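MCF7-BRCA1-FFLuc, 2000 cells/well; 2 h attach, 37 °C/5% CO2; compound 48 h; luciferase substrate 15 min; luminescence end-point. Norm. to genistein 10 microM max activation and DMSO; concentration-response curves fitted.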
An asterisk follows results filed as active; u = inconclusive; x = no result given. The call rests on the fitted dose curve; in most records, active means well fitted curve in the direction sought with a large enough effect; inconclusive means small, poorly fitted or top-dose-only effect, or another doubt; inactive means no such curve, though single readings can be large; an effect the other way counts as inactive or inconclusive. Potency means the concentration at half of the fitted maximal effect.

SMILES	GLP1R cytotox	GLP1R inv ag	Integrin act MD	GLP-1R agonist	BRCA1 expr act
COCCNC(=S)N/N=C(\C)c1ccc(Cl)s1	2.8µM*	2.2µM*	2%	11%	-17%
NC(=O)c1cc2ccncc2c2ccccc12	-14%	1µM*	21%	-6%	70%
O=C(NCCc1ccccc1)c1coc(=O)c(Br)c1	5µM*	u	3%	-2%	-102%
CC(C)OC(=O)c1ccc(NC(=O)c2ccco2)cc1	-4%	-18%	-21%	23%	u
CCCCCCSc1ccc([C@H]2N[C@@](Cc3ccccc3)(C(=O)OC)[C@H]3C(=O)N(CC)C(=O)[C@@H]23)cc1	-16%	-10%	1%	-1%	-8%
Cc1ccc(NS(=O)(=O)c2ccc(C(=O)N3CCC3)cc2)cc1	5%	-19%	-11%	11%	-6%
Cc1cc(C)cc(OCC(=O)N(Cc2cccs2)c2ccc(Cl)cc2)c1	-7%	10µM*	x	x	-9%
O=C(Cc1ccc(Cl)cc1)NO	x	x	x	x	0%
COc1cccc(C(=O)Nc2nc(-c3nnn(-c4cc(C)ccc4C)c3C)ns2)c1	4%	-12%	x	x	0%
c1cncc(CSc2ccc(-c3cccs3)nn2)c1	14%	1%	-7%	6%	10µM*
CCOC(=O)/C=C1\SCC(=O)N1Cc1ccc(Br)cc1	-14%	u	-24%	6%	-13%
Cc1ccccc1-c1nc(-c2ccccn2)no1	-5%	u	0%	-8%	-81%
Cc1ccc2c(c1)N(C(=O)c1ccc(F)cc1)C(C)(C)CC2(C)c1ccccc1 (stereo not given)	4%	0%	x	x	x
CCCCC(CC)CNC(=O)Cc1ccc(-n2c(=O)[nH]c3ccccc3c2=O)cc1 (stereo not given)	-1%	u	x	x	x
CCCC(=O)NC(c1cccc([N+](=O)[O-])c1)c1ccc2cccnc2c1O (stereo not given)	u	u	-40%	-5%	-74%
COc1ccc(NC(=O)CSc2nnc(-c3ccc(OC)cc3)s2)cc1	5%	0%	x	x	x
O=C(NC1CCCC1)c1cc(-c2ccccc2Cl)on1	-1%	u	u	14%	u
Clc1ccc(-n2nnnc2Sc2ncnc3sccc23)cc1	u	7.9µM*	-59%	-49%	-91%
Oc1c(C(Nc2cccnc2)c2ccccc2F)ccc2cccnc12 (stereo not given)	x	x	x	x	-65%
CCOc1ccc(NC(=O)NCC2CCN(c3ccc(OC)cc3)C2)cc1 (stereo not given)	-7%	-19%	-4%	-9%	13%
CN1OC[C@@H]2CN[C@H](c3ccc(-c4cccc(F)c4)cc3)C[C@@H]21	-8%	-27%	-16%	4%	11µM*
CC1CCCCN1C(=O)CSc1nc(C2CC2)nc2ccccc12 (stereo not given)	u	7.9µM*	-21%	16%	-31%
CCCNC(=S)N1CCC(Cc2ccccc2)CC1	u	7.1µM*	-58%	3%	-1%
O=C1c2[nH]nc(-c3ccccc3O)c2C(c2cccc(Br)c2)N1Cc1ccncc1 (stereo not given)	u	13µM*	x	x	x
CCN(CC)CCOCCOC(=O)C(CC)(CC)c1ccccc1 (tested in a mixture with another compound)	x	x	x	2%	x
SMILES	GLP1R cytotox	GLP1R inv ag	Integrin act MD	GLP-1R agonist	BRCA1 expr act
NC(Cc1ccccc1)c1csc(Nc2ccc(C(=O)c3ccccc3)cc2)n1 (stereo not given)	u	10µM*	x	-3%	0%
COc1ccccc1N1CCN(CCNC(=O)Nc2cccc(C)c2C)CC1	-14%	3.2µM*	-23%	-8%	-48%
CCOc1ccc(C(=O)NCC(c2cccs2)S(=O)(=O)c2ccccc2)cc1 (stereo not given)	2%	u	x	x	x
O=C(CC(=O)OCc1ccccc1)OCc1ccccc1	-3%	1%	-6%	-2%	11%
CC1CCN(C(=O)CN2c3ccc(Br)cc3-c3ccccc3S2(=O)=O)CC1	0%	u	x	x	x
CCOC(=O)c1ccc(NC(=S)Nc2ccc(C)cc2)cc1	2%	-10%	-4%	4%	13µM*
CCCCCCCOC(=O)C[N+](C)(C)CCOC1CC2CCC1(C)C2(C)C (stereo not given)	11µM*	u	-67%	7%	-68%
CCCCCCNC(=O)c1c(O)c2cccc3c2n(c1=O)CCC3	65%	6%	-8%	-1%	-30%
O=C(Nc1ccccc1)N1CCCC2CCCCC21 (stereo not given)	-13%	u	11%	-11%	11µM*
COCCCNC(=S)N1CCN(C(c2ccccc2)c2ccccc2)CC1	13%	10µM*	1%	4%	-47%
CCCN1CCC(=O)N(CCOc2ccccc2)CC1	4%	9%	1%	-3%	30%
CC(C1CC1)N(Cc1ccccc1)C(=S)Nc1cccc(C(F)(F)F)c1 (stereo not given)	-8%	10µM*	-17%	1%	-30%
CNC1=C(N(C(C)=O)c2ccc(Br)cc2)C(=O)c2ccccc2C1=O	u	u	-55%	-16%	-101%
O=C(Nc1nccs1)c1ccc(NC(=O)c2ccco2)cc1	-17%	5%	5%	4%	5µM*
CS(=O)(=O)N1CCN(/[N+]([O-])=N/Oc2ccc([N+](=O)[O-])cc2[N+](=O)[O-])CC1 (tested in a mixture with another compound)	x	x	x	x	21%
Nn1c(SCc2ccccc2)nc2ccccc21	-10%	-4%	u	10%	3.2µM*
Cc1cc(C)cc(Nc2cc(C(=O)NCCCN(Cc3ccccc3)C(C)C)c3ccccc3n2)c1	u	5.6µM*	x	x	x
COc1cccc(C2c3[nH]c4ccccc4c3C[C@H]3C(=O)N(C4CCN(Cc5ccccc5)CC4)CC(=O)N23)c1 (stereo not given in full)	-17%	2µM*	-77%	-3%	-25%
O=C(NCCCc1ccccc1)c1cccc(Br)c1	2%	u	16%	3%	13µM*
CCc1ccccc1Nc1nn2c(=O)c3ccc(C(=O)NCCc4ccccc4)cc3nc2s1	7%	-3%	x	3%	-5%
Cc1ccc2c(c1)cc1c(=O)n(CC(=O)NCc3ccco3)nc(C)n12	2%	4%	x	x	x
